Data taken from PubChem BioAssay (NCATS).
Records with an inconclusive call do not appear. A call without a number means that no potency is given here. Unmarked numbers belong to inactive results. Calls of active or inactive are those of the source. Calls follow the shape of the dose curve; as a rule, active = well fitted curve in the direction sought with a large enough effect; inconclusive = small, poorly fitted or top-dose-only effect, or another doubt; inactive = no such curve, though single readings can be large; an effect the other way counts as inactive or inconclusive.

Legend:
[1] = Viability qHTS for spleen associated tyrosine kinase inhibitor (SYKi) drug resistant MV4-11 cells (AID 1963824); also: nearly all actives have a fitted effect of over 35% in size; also: potency is read from the fitted curve at half-maximal effect
How it was run: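 SYK inhibitor-resistant MV4-11 AML cells, 500 per well, added to predispensed compounds and incubated 72 hr at 37 C, 5% CO2. Viability measured by CellTiter-Glo luminescence after 10 min at room temperature.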

[2] = Viability qHTS for spleen associated tyrosine kinase inhibitor (SYKi) naive MV4-11 cells (AID 1963823); also: nearly all actives have a fitted effect of over 40% in size
How it was run: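 Compounds were dispensed acoustically onto plates, MV4-11 cells (SYKi-naive) added at 500 per well, and plates incubated 72 hr at 37 C. CellTiter-Glo was added and luminescence measured after 10 min.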

[3] = Cellular viability qHTS for adrenocortical cancer (ACC) cell line NCI-H295R (AID 1963990); also: nearly all actives have a fitted effect of over 60% in size; also: potency is read from the fitted curve at half-maximal effect
How it was run: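 CellTiter-Glo ATP luminescence, read 48 h after compound addition, measured viability of NCI-H295R adrenocortical cells grown serum-free with ITS. Final concentrations spanned up to 46 uM. Data normalized to DMSO and doxorubicin, fitted for IC50 and maximal response.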

[4] = Cellular viability qHTS for adrenocortical cancer (ACC) cell line SW-13 (AID 1963989); settings: SW-13 ACC cells viability, CellTiter-Glo, 48 h; activity (max response): hits give low values;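 also: cells grown in serum-free medium with ITS supplement; nearly all actives have a fitted effect of over 65% in size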
How it was run: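 Viability was read as CellTiter-Glo luminescence after 48 h compound treatment (up to 46 uM final) of SW-13 cells grown serum-free; titration curves were fit with a four-parameter logistic model to give IC50 and efficacy.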

CC[C@@H]1C[C@H]2CC[C@H](O2)[C@H](C)C(=O)O[C@@H](C)C[C@@H]2CC[C@@H](O2)[C@@H](C)C(=O)O[C@H](C)C[C@H]2CC[C@H](O2)[C@H](C)C(=O)O[C@@H](C)C[C@@H]2CC[C@@H](O2)[C@@H](C)C(=O)O1
Potency [1]: 0.0385 µM (active)

Cc1cn(C[C@H](N)C(=O)O)c(=O)n(Cc2cc(-c3ccccc3)sc2C(=O)O)c1=O
Potency [1]: inactive

Cn1ncnc1COc1nn2c(-c3c(F)cccc3F)nnc2cc1C1CCC1
Potency [1]: inactive

CC(=O)OC1CC(O)C2(C)C(CC(OC(C)=O)C3(C)C2CCC2(C)C(c4ccoc4)C(=O)C4OC423)C1(C)C (stereo unspecified)
Potency [1]: 6.32 µM (active)

COC1C(O)C(OC2CCC3(C=O)C(CCC4C3CCC3(C)C(C5=CC(=O)OC5)CCC43O)C2)OC(C)C1OC1OC(CO)C(O)C(O)C1O (stereo unspecified)
Potency [1]: 0.172 µM (active)

O=C1c2ccccc2C(=O)C1C(=O)C(c1ccccc1)c1ccccc1
Potency [2]: inactive | Potency [3]: 23.1 µM (active)

COc1ccc(C23CCC(=O)C=C2N(C)CC3)cc1OC (stereo unspecified)
Potency [1]: 3.66 µM (active)

O=C1Nc2ccc3ncsc3c2/C1=C/c1cnc[nH]1
Potency [1]: 0.164 µM (active)

CC(C)(N)Cc1ccccc1Cl
Potency [2]: inactive | activity (max response) [4]: 5.36% | Potency [3]: inactive

OCCCBr
Potency [2]: inactive | activity (max response) [4]: 0.205% | Potency [3]: inactive

NCCc1cc(O)c(O)cc1O
Potency [2]: inactive | activity (max response) [4]: 6.64% | Potency [3]: inactive

CCOC(=O)Nc1ccc(NCc2c(C)cc(C)cc2C)cc1N
Potency [1]: 9.2 µM (active)

Cc1ccc2c(c1)C1CN(C)CCC1N2 (stereo unspecified)
Potency [2]: inactive | Potency [3]: inactive
